Bioassay records (PubChem)
In the library only some 3.7% were active in any assay of this set; here they are far more common.
Sm TGR block – S. mansoni TGR enzyme inhibition | purified TGR, DTNB reduction, TNB absorbance 405 nm | Q962Y6 | Potency, µM (titrated, usually from 114 µM), actives largely listed as inhibitors | AID 485364 | hit rate 3% among 360,000; note: nearly all actives have a fitted effect of over 60% in size
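First, TGR (20 nM dispensed) and NADPH were mixed with compound. Second, a 15 min room-temperature incubation followed. Third, further NADPH and then DTNB were added to start the reaction. Finally, TNB absorbance was monitored kinetically.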
TbPYK inhibitor – T. brucei pyruvate kinase inhibition; Potency, µM (top dose mostly 76.8 µM), hits mostly inhibitors; Q57TT1; TbPYK enzyme, Kinase-Glo Plus ATP luminescence, 45 min; hit rate 0.12% among 410,000; AID 624173; note: nearly all actives have a fitted effect of over 50% in size
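T. brucei PYK with substrate was exposed to pin-transferred compounds across a concentration series, then started with 130 uM ADP (final). After 45 min at room temperature, Kinase-Glo Plus luminescence was read, normalized and curve-fitted.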
RE007 growth inh – less growth of the S. pombe RE007 Vpr strain; S. pombe RE007 Vpr strain, BacTiter-Glo ATP luminescence, 24 h; hit rate 0.21% among 360,000; AID 651644; Potency, µM (series often up to 92.2 µM), most hits filed as inhibitors; active = well fitted falling curve with a large enough effect; inconclusive = small, poorly fitted or top-dose-only effect; inactive = no such curve, though single readings can be large or run the other way; note: nearly all actives have a fitted effect of over 50% in size
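Fission yeast RE007 carrying one integrated HIV-1 vpr copy, seeded at OD 0.01 in PMG+AL medium with 23 nL pinned compound. Grown 24 h at 30 degrees; viability read by BacTiter-Glo luminescence after 5 min.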
FMDV antiviral – antivirals against foot and mouth disease virus; FMDV antiviral cell-based qHTS; Potency, µM (titrated, usually from 57.9 µM), usual class: inhibitors; hit rate 1.2% among 410,000; calls by dose curve; tested in HEK293T cells; note: read-out not given here; nearly all actives have a fitted effect of over 45% in size
Of the large screens only hits and unclear results are named; the others gave an inactive call. Unless noted, calls come from the whole dose curve; as a rule, active = well fitted curve in the direction sought with a large enough effect; inconclusive = small, poorly fitted or top-dose-only effect, or another doubt; inactive = no such curve, though single readings can be large; an effect the other way counts as inactive or inconclusive.

COC(=O)c1cc(O)cc(OC)c1Oc1cc(C)cc(O)c1C(=O)O	Sm TGR block 7.1µM
Cn1nnnc1SCC(=O)N1N=C(c2ccc(Cl)cc2)CC1c1ccco1 (stereo not drawn)	none (no result: Sm TGR block)
CCOc1ccc(C(=O)Nc2ccc(CN3CCOCC3)cc2)cc1Br	none
Cc1ccc2cc(C#N)c(SCC(=O)NCc3ccco3)nc2c1	Sm TGR block 35µM
COc1cc(CN2CCOc3ccc(CN4CCC(O)(c5cccnc5)CC4)cc3C2)cc(OC)c1	none (no result: Sm TGR block, TbPYK inhibitor, RE007 growth inh)
CCCCNC1=CC(=O)C(NCCCC)=CC1=O	none (no result: Sm TGR block)
O=C(COc1ccc(Br)cc1CO)Nc1ccc(S(=O)(=O)N2CCCC2)cc1	FMDV antiviral 35µM
CCOc1ccc(/C=C2/C(=O)NC(=O)N(CCc3ccc(F)cc3)C2=O)cc1	Sm TGR block inconclusive
COc1ccc(OC)c2c(C)c(C)[nH]c12	Sm TGR block 32µM
O=C(Nc1nc(-c2cccs2)cs1)C1=COCCO1	RE007 growth inh 35µM
COc1ccc(N2C(=O)/C(=C/c3ccc(OC)c(OC)c3)C(=O)NC2=S)cc1	Sm TGR block 10µM, TbPYK inhibitor inconclusive
Oc1ccccc1C1=Nc2nc3ccccc3n2C(c2ccccc2)C1 (stereo not drawn)	Sm TGR block 10µM, RE007 growth inh inconclusive
O=C(c1cccnc1)C1CCCN(Cc2ccc3c(c2)CN(C(=O)c2cnccn2)CCO3)C1 (stereo not drawn)	none (no result: Sm TGR block, TbPYK inhibitor, RE007 growth inh)
Cc1ccc(S(=O)(=O)NC(=S)c2ccccc2)cc1	none (no result: Sm TGR block)
Cc1oc(-c2ccccc2F)nc1CS(=O)CC(=O)NC1CC1 (stereo not drawn)	Sm TGR block inconclusive
Cc1ccsc1-c1nc(CSCC(=O)N2CCN(c3ccccc3)CC2)c(C)o1	Sm TGR block inconclusive, FMDV antiviral inconclusive
COCCNc1nc(Oc2cccc3ccccc23)c2sccc2n1	none (no result: Sm TGR block)
CCc1ccc(/C=C/C(=O)C2C(=O)c3ccccc3C2=O)cc1	none (no result: FMDV antiviral)
Cc1cccc(NS(=O)(=O)c2ccc3oc(=O)c4ncn(C)c4c3c2)c1C	none (no result: RE007 growth inh)
O=C(C=Cc1ccc2c(c1)OCO2)c1ccccc1	RE007 growth inh inconclusive (no result: Sm TGR block)
Nc1ccccc1SC1CC(=O)N(c2ccc3c(c2)OCO3)C1=O (stereo not drawn)	none
O=C1NC(=S)NC(=O)C1=Cc1cccc2cc3ccccc3cc12	Sm TGR block inconclusive, TbPYK inhibitor inconclusive, FMDV antiviral 10µM (no result: RE007 growth inh)
C[N+]12CCCC[C@@H]1CCC(=C(c1cccs1)c1cccs1)C2 (stereo partly drawn)	none (no result: Sm TGR block, RE007 growth inh, FMDV antiviral)
COc1ccc(CNc2ncnc3ccc(-c4ccc(C(=O)N(C)C)cc4)cc23)c(OC)c1	none (no result: Sm TGR block, TbPYK inhibitor, RE007 growth inh)
CC1CCCCN1C(=O)CCc1nnc(Cc2c[nH]c3ccccc23)o1 (stereo not drawn)	Sm TGR block 35µM
CCN(CC)c1ccc(/C=C2/C(=O)NC(=O)N(CC3CCCO3)C2=O)cc1 (stereo not drawn)	FMDV antiviral inconclusive
COc1cccc(NC2=C(C#N)C(=O)NC(c3cccc(OC)c3O)S2)c1 (stereo not drawn)	Sm TGR block 7.9µM
COc1ccc(OC)c(-n2nnc(-c3nc(-c4ccc5c(c4)OCO5)no3)c2C)c1	none (no result: RE007 growth inh)
Oc1c(CN2CCOCC2)cc(COCc2ccccc2)c2cccnc12	Sm TGR block 44.7µM
COc1ccc(-c2ccc(CCC(=O)O)n2Cc2ccco2)cc1	Sm TGR block 25µM
CCOC(=O)CNc1ccc2c(c1)OCO2	Sm TGR block 50.1µM
COc1ccc(-n2nc3c(c2NC(=O)CBr)CSC3)cc1	Sm TGR block 39.8µM
COC(=O)CN1C(=O)[C@H]2[C@@H](c3ccc(C)o3)N3C(=O)CN(Cc4ccccc4)C(=O)[C@@]3(Cc3ccccc3)[C@H]2C1=O	Sm TGR block inconclusive
O=C1CCCCCN1Sc1ccccc1	RE007 growth inh 12.6µM
CC(=O)OCC1=C(C(=O)O)N2C(=O)[C@@H](NC(=O)Cc3ccccc3)[C@H]2SC1	FMDV antiviral inconclusive (no result: Sm TGR block)
Nc1ccc(-n2cc(-c3ccccc3)[nH]c2=S)cc1	TbPYK inhibitor 2.51µM
CC1(c2nnc(-c3ccncc3)o2)CC(c2ccc([N+](=O)[O-])cc2)=NO1 (stereo not drawn)	Sm TGR block 35µM, FMDV antiviral inconclusive
O=C1NC(=O)N(c2ccccc2)C(=O)/C1=C\c1ccc([N+](=O)[O-])o1	Sm TGR block 8.9µM (no result: TbPYK inhibitor, RE007 growth inh, FMDV antiviral)
CCC(=O)Nc1ccc(/C=C(\C(C)=O)C(=O)c2ccccc2)cc1	FMDV antiviral 28.2µM
COc1ccc(CCN2C(=O)CN(C3CCCCCC3)C(=O)C2c2ccc(C)cc2)cc1OC (stereo not drawn)	none (no result: RE007 growth inh)
O=C(CSc1nc2c([nH]c3ccccc32)c(=O)n1-c1ccccc1)Nc1ccccc1F	none (no result: RE007 growth inh)
Cc1ccc2c(c1)CN(CCNC(=O)C(C)Oc1ccccc1)CC(C)O2 (stereo not drawn)	none (no result: Sm TGR block, TbPYK inhibitor, RE007 growth inh)
Cc1ccc2nc(SCC(=O)NCc3ccco3)c(C)cc2c1	Sm TGR block 40µM
O=C(/C=C/c1ccco1)NC(=S)Nc1ccccc1N1CCOCC1	Sm TGR block 32µM, FMDV antiviral inconclusive
Cc1cccc(CCn2c(=O)c3ccccc3n(CC(=O)Nc3ccccc3F)c2=O)c1	none (no result: RE007 growth inh)
CC(C)N(C(=O)CSc1cn(CC(=O)N2CCCCCC2)c2ccccc12)C(C)C	none (no result: RE007 growth inh)
COC(=O)c1cc(C)nc(Sc2ccccc2N)n1	TbPYK inhibitor 8.91µM
CCN(CC)CCN=Cc1c(O)n(Cc2ccco2)c(=O)[nH]c1=O	none
CC1CCN(c2oc(-c3ccco3)nc2S(=O)(=O)c2ccccc2)CC1	none
CSc1ncc(/C=C2/C(=O)NC(=O)N(c3ccc(Cl)cc3)C2=O)cn1	Sm TGR block 5.62µM
CN1C(=O)NC(=O)/C(=C/c2ccc([N+](=O)[O-])o2)C1=O	Sm TGR block 5µM, TbPYK inhibitor inconclusive, FMDV antiviral inconclusive
N#Cc1nc(COc2ccccc2F)oc1NCc1ccc(F)cc1	Sm TGR block 25µM
C=CCn1c(O)c(CN2CCOCC2)c(C)c(C#N)c1=O	Sm TGR block 39.8µM
CC1(c2nnc(-c3ccc(Cl)cc3)o2)CC(c2ccc([N+](=O)[O-])cc2)=NO1 (stereo not drawn)	none
CC(=O)OCC1=C(C(=O)O)N2C(=O)C(NC(=O)COc3ccc(F)cc3)C2SC1 (stereo not drawn)	Sm TGR block 14.1µM
O=C(CSc1ccc2nnc(-c3ccccc3)n2n1)NCc1ccco1	Sm TGR block 44.7µM
COc1cc2ncn(-c3cc(OCc4ccccc4C(F)(F)F)c(C(N)=O)s3)c2cc1OC	none (no result: Sm TGR block, RE007 growth inh, FMDV antiviral)
Clc1ccc(N=NN2CCOCC2)cc1	none
COc1ccccc1NC(=O)CSc1nc2c(oc3ccccc32)c(=O)n1-c1ccccc1F	FMDV antiviral inconclusive (no result: RE007 growth inh)
Cc1cc(C)n2nc3ccccc3c2n1	none (no result: FMDV antiviral)
COc1ccc(OCc2cccc(C(=O)NN)c2)cc1	FMDV antiviral 8.91µM
